Compound activity: PubChem BioAssay, several laboratories
In the library only some 1.1% were active in any assay of this set; here they are far more common.
ABCB6 inh MLPCN – human ABCB6 transporter inhibition | fluorescence ratio to DMSO, % at 10 µM | AID 602162 | K562-ABCB6 porphyrin accumulation, flow cytometry, 1 h; active compounds read low | hit rate 0.19% among 360,000;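 active = fluorescence ratio to DMSO below 75%, the collection mean minus 3 SD; inconclusive = too few cells collected in the well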;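 note: signal is porphyrin accumulated inside mitochondria; 100% equals median channel fluorescence of DMSO control wells; lower ratio means ABCB6 inhibition with less porphyrin fluorescence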
Target sequence (Q9NP58 whole entry, looked up): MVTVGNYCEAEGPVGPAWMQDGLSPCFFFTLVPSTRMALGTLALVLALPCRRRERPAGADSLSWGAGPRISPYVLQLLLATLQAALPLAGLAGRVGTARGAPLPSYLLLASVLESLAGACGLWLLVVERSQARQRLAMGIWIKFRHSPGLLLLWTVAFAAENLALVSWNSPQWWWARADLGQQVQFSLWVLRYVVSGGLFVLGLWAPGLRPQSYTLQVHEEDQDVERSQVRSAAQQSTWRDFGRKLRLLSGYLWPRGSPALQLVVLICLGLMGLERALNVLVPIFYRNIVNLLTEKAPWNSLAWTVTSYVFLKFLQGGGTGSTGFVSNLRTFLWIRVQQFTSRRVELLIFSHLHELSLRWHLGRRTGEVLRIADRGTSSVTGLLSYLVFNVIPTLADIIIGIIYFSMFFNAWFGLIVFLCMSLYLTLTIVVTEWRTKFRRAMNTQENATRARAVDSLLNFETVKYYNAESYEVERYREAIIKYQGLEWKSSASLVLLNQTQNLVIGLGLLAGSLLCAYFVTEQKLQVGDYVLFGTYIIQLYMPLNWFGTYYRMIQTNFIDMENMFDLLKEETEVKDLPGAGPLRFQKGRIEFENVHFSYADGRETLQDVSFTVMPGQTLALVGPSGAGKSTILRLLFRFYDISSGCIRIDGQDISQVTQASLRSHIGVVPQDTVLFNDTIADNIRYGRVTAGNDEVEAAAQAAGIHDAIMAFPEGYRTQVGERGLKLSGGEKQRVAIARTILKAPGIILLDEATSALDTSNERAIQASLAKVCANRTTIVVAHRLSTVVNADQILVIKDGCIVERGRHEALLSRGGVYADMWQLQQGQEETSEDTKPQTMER
VLA-4 inh – inhibition in a human VLA-4 binding assay; inhibition, % (about 7 µM as worked out from the volumes in the protocol); hit rate 0.2% among 330,000; AID 2557; P13612; VLA-4 expressing cells, ligand binding flow cytometry; in the data active = inhibition above about 50%
CaV13 ICDI inh – Disruptors of the CACNA1D IQ motif to Ca2+-dependent inactivation inhibitor domain association, primary screening, Förster resonance energy transfer in intact living …; HEK cells, CFP/YFP FRET ICDI-IQ, plate reader, 10 min; percent FRET-ratio fall versus neutral wells; inhibition, % at 12.3 µM; hit rate 0.098% among 340,000;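 active = mean replicate inhibition of at least 30% and at least 1% of replicates passing that level; inconclusive = only one of the two criteria is met; inactive = neither criterion is met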;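 note: 0% = median of the neutral control wells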
Granule exo inh – blocks lytic granule exocytosis | TALL-104 LAMP-1 surface exposure, flow cytometry; cells stimulated with thapsigargin and PMA | inhibition, % at 10 µM | hit rate 0.66% among 360,000 | AID 651702;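 active = inhibition above about 55%, limit read from the data; inconclusive = no clear call, values can overlap the other calls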
VLA-4 mod pick – confirmation of allosteric modulators of human VLA-4 integrin; U937 cells, HUTS-21 LIBS mAb binding, flow cytometry; LDV ligand present at threefold Kd; shares compounds with VLA-4 inh; hit rate 2% among 1,300; inhibition, % at 6.7 µM; AID 2813; in the data active = inhibition above about 40%;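 note: 0% = ligand without compound and 100% = no ligand background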
Starred values were filed as active, the others as inactive; i = inactive; ? = inconclusive; · = not tested or not shown.

SMILES | ABCB6 inh MLPCN | VLA-4 inh | CaV13 ICDI inh | Granule exo inh | VLA-4 mod pick
C[C@@H]1ON(C)[C@H]2C[C@H]3c4[nH]c5c(-c6ccc(Cl)cc6)cccc5c4CCN3C(=O)[C@@H]12 | · | · | -5 | · | ·
O=C(NCc1ccccc1)[C@@H]1CCCN1C(=O)[C@H]1CCCN1C(=O)c1ccc(Cl)cc1 | · | · | -4 | · | ·
Oc1ccccc1Cn1nnc2ccccc21 | 100 | 17 | -3 | 1 | ·
O=C(N1CCOCC1)N1CCC(NC(=O)C23CC4CC(CC(C4)C2)C3)CC1 | 86 | 52* | -5 | 5 | 12
Nc1ccn(C2OC(CO)C(O)C2O)c(=O)n1 (stereo not given) | 103 | · | · | -8 | ·
COC(=O)c1cccnc1-n1c(=O)c2cccnc2n(Cc2cccc([N+](=O)[O-])c2)c1=O | 95 | 67* | -7 | -1 | -2
Cc1ccc(SCC(=O)OCC(=O)NC2CCCCCCC2)cc1 | 98 | 55* | -3 | -2 | 0
CCCS(=O)(=O)N1CCC(C(=O)NC2CCC(C)CC2)CC1 (stereo not given) | 85 | 93* | -5 | 0 | -1
CCOC(=O)CSc1ccc2nnc(-c3cccs3)n2n1 | 99 | 51* | -7 | 0 | 16
COC(=O)C1=C(C)N(C)C(=NCc2ccc(OC)cc2)NC1c1ccccc1 (stereo not given) | · | · | -9 | · | ·
COC(=O)C1=C(C)N(Cc2ccccc2C(F)(F)F)C(=NCc2ccccc2)NC1c1cccc(C(F)(F)F)c1 (stereo not given) | · | · | -9 | · | ·
COC(=O)c1ccc(NC(=S)N2CCC(C(N)=O)CC2)cc1 | 100 | 46 | -5 | -6 | 8
COC(=O)c1ccc(CSc2ccc3nnc(-c4ccccn4)n3n2)o1 | 94 | 54* | -5 | 8 | 3
O=C1CCc2cc(S(=O)(=O)Nc3ccccc3F)ccc2N1 | 103 | 6 | -2 | -4 | ·
COC(=O)CC(N)c1ccc(OC)c2ccccc12 (stereo not given) | 87 | 20 | -2 | 0 | ·
Cc1ccc(-c2nnc3ccc(SC(C)C(=O)O)nn23)cc1 (stereo not given) | 98 | -12 | -5 | 18 | -1
CCOCCCNC(=O)/C(C#N)=C/c1cc(Br)c(O)c(Br)c1 | 100 | · | · | 8 | 22
CS(=O)(=O)c1nc(S(=O)(=O)c2ccc(Cl)cc2)c(NCCN2CCOCC2)s1 | 93 | 2 | -3 | 2 | ·
Cc1ccc(C(=O)C(OC(=O)c2cnccn2)c2ccccc2)cc1 (stereo not given) | 100 | 48 | -2 | -1 | -9
COc1cccc(-c2sc3ccccc3c2-c2ccc(OCCN3CCCC3)cc2)c1 | 91 | 64* | -6 | 1 | 38
COC(=O)C1=C(C)N(C)C(=NCC2CC2)NC1c1cccc(Cl)c1 (stereo not given) | · | · | -5 | · | ·
CC(C)CC(=O)Nc1ccc2c(c1)nc(CCN1CCCCC1)n2C | 101 | 47 | -4 | 0 | 6
COc1ccc(-c2cc(C(F)(F)F)nc(S(C)(=O)=O)n2)cc1 | 99 | 17 | -8 | 40 | ·
COC(C)(C)[C@@H](O)COc1c2ccoc2cc2oc(=O)ccc12 | 98 | 0 | -9 | -8 | ·
COCCCn1[nH]c2c3c(ccc2c1=O)C(=O)c1ccccc1C3=O | 105 | 92* | · | 5 | -1
SMILES | ABCB6 inh MLPCN | VLA-4 inh | CaV13 ICDI inh | Granule exo inh | VLA-4 mod pick
O=C(CSc1nnc(-c2ccc(Cl)cc2)n1Cc1ccco1)NCc1ccc2c(c1)OCO2 | 102 | 89* | -5 | -1 | 0
CCOc1cc(-c2nc(C)c(C(C)=O)n2O)ccc1OCC(=O)Nc1ccccc1 | 101 | -5 | -7 | 23 | ·
CCOC(=O)c1c(C)[nH]c(C(=O)COC(=O)c2ccccn2)c1C | 96 | -10 | -6 | 0 | -5
O=c1c2[nH]c3cccc(Cl)c3c2ncn1Cc1ccco1 | 95 | -1 | -8 | 0 | 14
CC1=C(C(=O)OCc2ccccc2)C(c2ccc(Cl)cc2Cl)NC(=O)N1CCCCCC(=O)O (stereo not given) | · | 1 | · | · | ·
C=CCOC(=O)C1=C[C@@H](c2ccc(Br)cc2)C[C@@H](OCc2ccc(CO)cc2)O1 | 95 | · | -5 | 28 | ·
O=c1[nH]cc(CCc2ccccc2)c(=O)[nH]1 | 95 | · | -11 | -1 | ·
CCc1c(Cc2cccc(F)c2)ncn1CCc1ccccc1OC | · | · | -10 | · | ·
CCN(CC)CCOC(=O)c1ccc(NC(=O)CCCN2C(=O)/C(=C/c3cccs3)SC2=S)cc1 | 111 | 0 | -6 | 5 | ·
CCC(=O)NC(=S)Nc1ccccc1C(=O)NC1CCCCC1 | 101 | 44 | -5 | -3 | 7
COc1ccc(OC)c(N(C(=O)c2snc(C(N)=O)c2N)C(C(=O)NCc2ccccc2)c2ccc(O)cc2)c1 (stereo not given) | 86 | 6 | 0 | -6 | ·
O=C(Nc1ccc(Cl)c(Cl)c1)OCc1cncs1 | 101 | 4 | 0 | 1 | -3
NC(=O)c1ccsc1N | · | -16 | · | · | ·
Cc1cc(C)n(/C(=C\N(C)C)C(=O)c2cccc([N+](=O)[O-])c2)n1 | 100 | 42 | -12 | -4 | -18
COC(=O)c1c(C)[nH]c(C(=O)COC(=O)c2c(C)noc2C)c1C | 94 | -5 | -4 | -1 | -4
CCOc1ccc(S(=O)(=O)N2CCC(C(=O)Nc3cccc(NC(C)=O)c3)CC2)cc1 | 85 | 5 | -8 | 4 | ·
CNc1nc(OCCNC(=O)Nc2ccccc2)nc(N2CCOCC2)n1 | 97 | 59* | -3 | 9 | 1
CCNC(=O)N1CCN(c2ccc(N3CCN(Cc4ccccc4)[C@H](C)C3)c(C)c2)[C@@H](C)C1 | · | · | -9 | · | ·
CCN1C[C@@H]2[C@@H]3C(=O)N(Cc4ccccc4)C(=O)[C@@H]3[C@](CC)(C1=O)N2C(=O)c1ccccc1 | 95 | · | -11 | 3 | ·
CCC(C)NC(=O)c1ccccc1NC(=O)COc1ccc(OC)cc1 (stereo not given) | 99 | · | -4 | -1 | 6
CCN(Cc1ccc(NC(C)=O)cc1)CC1CCCN(CCc2cccc(OC)c2)C1 (stereo not given) | 98 | 6 | -3 | 51 | ·
CCOC(=O)N1CCC(N2Cc3cccc(C(=O)NCc4ccc(C)cc4)c3C2=O)CC1 | 102 | 50* | -4 | 12 | 14
C/C(=N\Nc1ccc([N+](=O)[O-])cc1[N+](=O)[O-])c1cccnc1 | 103 | 45 | -3 | 1 | -18
Cc1c(C=O)c2ccccn2c1C(=O)c1ccccc1Cl | 100 | 6 | -3 | 1 | ·
O=C(Nc1cccc(Cl)c1)Nc1cccc(C(=O)O)c1 | 85 | 0 | -4 | -4 | 5
COc1ccccc1N(CC(=O)NCCc1ccccc1)C(=O)CCC(=O)Nc1ccccn1 | 86 | 0 | -5 | 17 | ·
c1ccc(CNc2ncnc3ccccc23)cc1 | 97 | 14 | -5 | -2 | ·
COc1ccc2nc(C(c3ccc(C)cc3)n3c(-c4ccccc4Br)nc4ccccc43)[nH]c2c1 (stereo not given) | 104 | · | -7 | -5 | ·
Cc1cc(C(c2cc(C)c(N)c(C)c2)c2ccco2)cc(C)c1N | 94 | 3 | -20 | -2 | ·
COc1ccc(OCC(=O)Nc2ccccc2C(=O)NC(C)C)cc1 | 99 | 1 | -3 | 10 | -2
